# Bioassay records from PubChem.
# The list is not random: actives were taken first. Their share in the collection is about 1.8%.
# Myeloid diff 2 – compounds promoting myeloid differentiation; ER-HoxA9 myeloid progenitors, lysozyme-GFP differentiation, flow cytometry; calls only at 10 µM; actives 1% (n = 360,000); AID 624256;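 active = normalized GFP-positive differentiation at or above the plate's own cutoff, the solvent-only control mean plus 3 SD; inconclusive = no clear call, values can overlap the other calls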;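 also: cells exposed to compound for four days before flow analysis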
# ABCB6 inh 2 – human ABCB6 transporter inhibition; Q9NP58; K562-ABCB6 porphyrin accumulation, flow cytometry, 1 h; active compounds read low; fluorescence ratio to DMSO, % at 10 µM; actives 0.19% (n = 360,000); AID 602162;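 active = fluorescence ratio to DMSO below 75%, the collection mean minus 3 SD; inconclusive = too few cells collected in the well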;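 also: signal is porphyrin accumulated inside mitochondria; 100% equals median channel fluorescence of DMSO control wells; lower ratio means ABCB6 inhibition with less porphyrin fluorescence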
# Target sequence (Q9NP58 whole entry, looked up): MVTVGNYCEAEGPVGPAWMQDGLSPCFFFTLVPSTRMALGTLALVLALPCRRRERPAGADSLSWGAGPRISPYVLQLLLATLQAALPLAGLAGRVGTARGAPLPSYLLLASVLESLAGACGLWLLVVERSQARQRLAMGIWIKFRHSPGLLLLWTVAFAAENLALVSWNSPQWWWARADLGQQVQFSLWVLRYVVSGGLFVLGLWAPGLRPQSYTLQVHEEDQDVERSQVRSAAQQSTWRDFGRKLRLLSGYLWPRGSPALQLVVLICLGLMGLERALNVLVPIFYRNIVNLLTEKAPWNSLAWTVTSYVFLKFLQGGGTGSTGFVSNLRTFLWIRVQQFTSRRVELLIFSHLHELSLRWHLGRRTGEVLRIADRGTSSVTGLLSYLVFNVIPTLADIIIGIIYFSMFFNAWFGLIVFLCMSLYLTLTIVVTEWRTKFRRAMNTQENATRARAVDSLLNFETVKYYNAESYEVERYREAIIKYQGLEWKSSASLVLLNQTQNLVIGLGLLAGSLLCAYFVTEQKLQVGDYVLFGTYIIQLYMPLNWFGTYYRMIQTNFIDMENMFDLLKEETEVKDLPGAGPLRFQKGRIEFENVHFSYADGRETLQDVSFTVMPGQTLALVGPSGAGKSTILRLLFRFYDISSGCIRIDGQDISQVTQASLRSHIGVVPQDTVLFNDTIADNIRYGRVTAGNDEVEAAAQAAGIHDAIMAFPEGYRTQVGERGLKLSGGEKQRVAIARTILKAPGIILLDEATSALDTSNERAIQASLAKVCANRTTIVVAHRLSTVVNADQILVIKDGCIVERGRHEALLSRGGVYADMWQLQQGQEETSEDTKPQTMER
# Granule exo inh – blocks lytic granule exocytosis; TALL-104 LAMP-1 surface exposure, flow cytometry; cells stimulated with thapsigargin and PMA; inhibition, % at 10 µM; actives 0.66% (n = 360,000);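 active = inhibition above about 55%, limit read from the data; inconclusive = no clear call, values can overlap the other calls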
# * hit, by the source's call; i = inactive; u = inconclusive; x = no result shown; + = active, no number.
SMILES,Myeloid diff 2,ABCB6 inh 2,Granule exo inh
COC(=O)c1c(C)[nH]c(C(=O)OCC(=O)c2c(N)n(CC(C)C)c(=O)n(C)c2=O)c1C,i,94,-2
Cc1cccc(NC(=S)N(CCN(C)C)C(C)c2ccccn2)c1 (centres undefined),+,93,1
COc1ccc(NC(=O)c2cc(C)no2)cc1,i,95,2
O=C(NCC[C@@H]1CC[C@@H](NS(=O)(=O)Cc2ccccc2)[C@@H](CO)O1)C1CC1,i,x,-10
Nn1c(SCC(=O)Nc2cc(S(=O)(=O)N3CCOCC3)ccc2Cl)nnc1-c1cccnc1,i,97,-1
COc1ccc([C@@H]2[C@@H]3C(=O)N(C(C)(C)C)C(=O)[C@@H]3[C@]3(Cc4ccc(Cl)cc4)C(=O)N(c4cccc(F)c4)C(=O)N23)cc1,i,99,-4
Cc1ccc(/C=C/C(=O)NCCc2cccc(Cl)c2)o1,i,99,64*
CNc1ncnc2c1ncn2-c1ccccc1,u,96,-2
CC(C)(Oc1ccc(Cl)cc1)C(=O)Nc1ccc(S(=O)(=O)Nc2ncccn2)cc1,x,98,11
CCCOc1nnnn1-c1ccccc1,i,93,8
O=C(NN=C1CCCCCCCCCCC1)c1ccccc1F,i,99,4
COCCOC(=O)c1cc(C(=O)c2cc(F)ccc2O)coc1=N,+,105,0
O=C(Nc1ncccc1Cl)C(Sc1ccccc1)c1ccccc1 (centres undefined),i,101,-4
Cc1c(F)cccc1NS(=O)(=O)c1ccccc1C#N,i,99,1
O=C1/C(=C/c2ccc(N3CCOCC3)o2)SC(=Nc2ccccc2)N1CCc1c[nH]c2ccccc12,+,i,75*
CC1(Oc2cccc(F)c2)CCN(Cc2ccc3ccccc3c2)C1 (centres undefined),i,104,-11
O=C(Nc1ccccc1Br)C1CCCN1S(=O)(=O)c1cccc2nsnc12 (centres undefined),i,91,2
CC(=O)c1ccc(OC2(C)CCN(Cc3csc4ccccc34)C2)cc1 (centres undefined),i,96,-18
COc1ccccc1-c1cccc([C@@H]2C[C@H]3[C@@H](CN2)CON3C)c1,i,99,2
COc1ccc(-c2cc(C)no2)cc1S(=O)(=O)N1CCOc2ccccc21,i,97,1
CC1(C)CC(=O)C(=Cc2cn(CCC#N)nc2-c2ccc(Cl)cc2)C(=O)C1,i,99,74*
CCOC(=O)COn1c(=O)c[n+]([O-])c2ccccc21,+,103,0
CC(C)C[C@H]1CNC(=S)N1C[C@H]1CCCN1C[C@H](Cc1ccccc1)N1C[C@H](Cc2ccc(O)cc2)N(CC2CCCCC2)C1=S,+,94,25
O=C(NCc1ccccc1)C1Cc2c(-c3ccc4c(c3)OCO4)ccnc2O1 (centres undefined),x,102,12
Cc1cccc(S(=O)(=O)N(C)C[C@@H]2OCc3cnnn3CCCC(=O)N([C@@H](C)CO)C[C@@H]2C)c1,i,97,-1
SMILES,Myeloid diff 2,ABCB6 inh 2,Granule exo inh
O=[N+]([O-])c1ccc(N/N=C/c2sc(N3CCOCC3)nc2-c2ccccc2)c(S(=O)(=O)Nc2ccc(Cl)cc2)c1,+,i,3
COc1ccc(CC(=O)OCC(=O)NCc2ccc3c(c2)OCO3)cc1OC,i,106,3
CC1(c2ccccc2)NC(=O)N(CC(=O)Nc2ccc(Cl)c(S(=O)(=O)N3CCCCC3)c2)C1=O (centres undefined),+,98,-2
O=C(COC(=O)COc1ccccc1)Nc1ncc([N+](=O)[O-])s1,i,96,0
Oc1ccccc1CNCC12CC3CC(CC(C3)C1)C2,i,99,47
O=C(CSC1=NCCN1)NC(c1ccccc1)c1ccccc1,i,96,-3
COc1c(O)cccc1[C@H](O)C1CCN(CCc2ccc(F)cc2)CC1,i,103,-12
O=C(N/N=C/c1ccccc1F)c1ccccc1OCc1ccccc1,i,96,107*
CC1Cn2c(nnc2-c2cccc(Cl)c2)S1 (centres undefined),i,98,-2
CCN1CCN(c2ncnc3scc(-c4ccc(OC)cc4)c23)CC1,i,96,-6
CC(O)[C@H]1CC[C@H]2[C@@H]3CC[C@H]4C[C@@H](O)CC[C@]4(C)[C@H]3/C(=N/O)C[C@]12C (some centres undefined),i,97,82*
CCOC(=O)[C@]12CCCC=C1N(Cc1ccccc1)C(=O)[C@H](CC(=O)NCc1cccc3ccccc13)C2,i,x,-9
Cc1sc2nc(COC(=O)c3ccc(N4CCCC(C)C4)c([N+](=O)[O-])c3)[nH]c(=O)c2c1C (centres undefined),i,103,-5
CCOC(=O)N1C(=O)NC(=O)C1c1ccc(OC)cc1 (centres undefined),i,88,2
CC1CC(C)CN(S(=O)(=O)c2ccc(C(=O)N(C)Cc3ccccc3)cc2)C1 (centres undefined),i,102,-3
Cc1ccc(-c2noc(-c3ccccc3F)n2)cc1,i,101,-2
Cc1ccc(S(=O)(=O)N2CCN(C(=O)C3CCN(c4ncnc5sc(C)c(C)c45)CC3)CC2)c(C)c1,i,64*,-4
CCC(=O)N(c1nnc(SCC(=O)Nc2ccc(N3CCOCC3)cc2)s1)C1CC1,i,109,2
Cc1ccc(C(=O)NC(=S)/C=C2\N(C)c3ccccc3C2(C)C)cc1,+,i,8
Oc1c(Br)cc(Br)cc1C=Nc1cccc2ncccc12,i,101,67*
Cn1c(CN2CCN(C(=O)c3ccccc3Cl)CC2)nc2cc([N+](=O)[O-])ccc21,i,103,0
COC(=O)Cc1ccc(NC(=S)NC2CC2)cc1,+,91,-4
O=C(O)CCN1C(=O)/C(=C2\C(=O)N(Cc3ccccc3Cl)c3ccccc32)SC1=S,+,95,-5
CC1CN(C(=O)COc2ccc3c(-c4ccccc4)cc(=O)oc3c2)CC(C)O1 (centres undefined),i,92,1
CC(=O)N[C@@H](CC(=O)O)C(=O)O,i,100,2
SMILES,Myeloid diff 2,ABCB6 inh 2,Granule exo inh
CCOC(=O)N1CCC(NC(=O)CCS(=O)(=O)c2ccc3c(c2)CCN3C(C)=O)CC1,i,84,1
CCc1nnc(NC(=O)CCC(=O)Nc2ccc(Cl)cc2)s1,i,96,-8
Cc1ccc(C)c(NC(=O)c2ccc(S(=O)(=O)C(F)F)cc2)c1,i,88,3
N#CC1=C(N)Oc2cc(N)ccc2C1c1ccc(F)cc1F (centres undefined),+,111,-8
O=C(CCc1nnc(Cc2c[nH]c3ccccc23)o1)NCCC1CCCCO1 (centres undefined),+,95,1
Cn1c(Cc2ccccc2)nnc1SCC(=O)Nc1ccccc1,i,95,-4
